# Experimental data published in PubChem BioAssay AID1347120 (National Center for Advancing Translational Sciences (NCATS), 2019).
# The campaign covered roughly 390,000 compounds. About 930 (0.24%) were called active. Another 5% or so got no clear call; they are omitted. Calls follow the shape of the dose curve; as a rule, active = well fitted activation curve with a large enough effect; inconclusive = small, poorly fitted or top-dose-only effect; inactive = no such curve, though single readings can be large or run the other way. Many of the other results were omitted from the sample, so actives are more common in it than they were.
# Assay: qHTS for Suppressors of FUS Proteinopathy: Primary screen using FUS-linked yeast assay; also: nearly all actives have a fitted effect of over 55% in size;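 as to growth rescue (activation): plate controls were DMSO vehicle for no effect and reference control for full effect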
# Conditions: S. cerevisiae FUS-expressing, OD600, 24 h; Potency: growth rescue; series mostly up to 76.6 µM; growth rescue (activation): at the top concentration
# Excerpt: Several widespread neurodegenerative diseases, including Alzheimer disease, Huntington disease, Frontotemporal Lobar Degeneration (FTLD) and Amyotrophic Lateral Sclerosis (ALS), share a common pathological feature, namely accumulation of specific protein aggregates in diseased tissue. These diseases which is associated with protein misfolding (proteinopathies) have become increasingly problematic as the population ages and life expectancies are extended. Most proteinopathies are currently incurable, a situation confounded by the fact that the basis of neurodegeneration is generally poorly understood. There exists urgent and significant need to find therapeutics that can inhibit the toxicity associated with protein aggregation. A novel approach to understand the underlying mechanisms of neurodegenerative diseases has recently emerged in which the disease conditions are modeled in the yeast (Saccharomyces cerevisiae), a tractable eukaryotic organism with conserved protein quality control mechanisms. Yeast offers quick and reliable genetic manipulations and can be easily tailored to high-throughput screening (HTS).
# For this project, a yeast model of the FUS proteinopathies (a spectrum of neurodegenerative diseases that include ALS and a subtype of FTLD) was generated and employed. The cytoplasmic accumulation of the DNA/RNA-binding protein FUS (also known as TLS) is causative to both familial and sporadic forms of ALS and FTLD. This yeast model recapitulates neuronal pathology by showing severe cytotoxicity associated with cytoplasmic accumulation of FUS aggregates and a specific interaction between FUS and TDP-43, another ALS-associated protein. […] Specifically, the cellular accumulation of misfolded FUS that disrupts RNA homeostasis in both yeast and higher eukaryotes. This model was validated to be suitable for quantitative HTS (qHTS) use for finding genetic or chemical factors that restore growth. […] Identified compounds that inhibits FUS-yeast toxicity is flagged, re-acquired, and validated for further investigation and optimization.
# NIH Chemical Genomics Center [NCGC]
# NIH Molecular Libraries Probe Production Centers Network [MLPCN]
# Assay Submitter (PI): Frank Shewmaker PhD, Uniformed Services University of the Health Sciences
# Compound CP55940 was used as the positive control. Column 1 was treated with CP55940 titration from 92uM (final concentration, 1:2 dilution), while Column 2 was treated with top dose 92uM. Columns 3 and 4 were treated with DMSO only as negative control to assess background and noise signal.
# Four hundred fifty microliter of cultured yeast (in 20mL rich medium) provided by Dr. Shewmaker lab was incubated at 30C at 99% humidity for 3hr. The culture was then spun down at 4000rpm for 5min and the cell pellet was resuspended in 2mL of Sdmin Media + ALU(330) + 2.5% Raffinose. One hundred microliter of the suspension was added to 900uL of water and OD of the solution was obtained. Twenty mL of responding medium (provided by Shewmaker lab) + 2.5% raffinose was added to ensure cell density of 0.1; the solution was incubated overnight. Working cell solution (FUS-yeast in Sdmi + Sdmi + 1X ALU + 2% galactose media) was prepared (final OD at 0.005) and 3uL was dispensed in a 1536-well Aurora high based clear bottom assay plates. Controls and library compounds (at various final concentrations from 40uM to 0.32uM) were added using a 1536-well pin array using the Kalypsys pin-tool. The plates were then incubated for 24hrs in a cell-culture incubator (30C; 99% humidity). Absorbance at 600nm was then read using the PerkinElmer ViewLux plate reader.
# Potency is read from the fitted curve at half-maximal effect.
SMILES,Potency,growth rescue (activation)
Cc1cc(C(=O)Nc2cccc(C(F)(F)F)c2)c2c(C)nn(-c3cccc(F)c3)c2n1,–,15.4% (inactive)
COc1ccc(Cc2nc3ccc(C(=O)NCc4ccccc4C)cc3o2)cc1,–,6.51% (inactive)
CCOc1cccc(NC(=O)CSc2ncc(-c3ccc(Cl)cc3)[nH]2)c1,–,17.4% (inactive)
CCOc1ccc(Nc2c(S(=O)(=O)c3ccccc3)cnc3ccccc23)cc1,–,43.5% (inactive)
O=C(NCc1ccccc1)c1cccc(NC(=O)N2CCSc3ncccc32)c1,–,-8.13% (inactive)
CCOC(=O)c1c(NC(C)=O)c2c3c(sc2n1Cc1c(C)cc(C)cc1C)CCCC3,–,32.1% (inactive)
COc1cccc(OCCn2c(-c3ccc(Br)cc3)nc3ccccc3c2=O)c1,–,-5.51% (inactive)
Cc1ccc(CNC(=O)CCC(=O)N2Cc3ccccc3Oc3ncccc32)cc1,–,-4.72% (inactive)
COC(=O)c1ccccc1NC(=O)C(Cc1ccccc1)N1Cc2ccccc2C1=O (stereo not drawn),–,20.6% (inactive)
COc1ccccc1C1/C(=C(/O)c2ccc(OC(C)C)cc2)C(=O)C(=O)N1c1cc(C)on1 (stereo not drawn),20 µM (active),–
C#CCOCCOCCOCCNc1nc(N2CCOCC2)nc(N2CCN(C(=O)[C@H](Cc3ccc(O)cc3)n3cc(CCO)nn3)CC2)n1,–,-3.33% (inactive)
CCN(CC(=O)Nc1ccc(Cl)c(S(=O)(=O)N(C)C)c1)Cc1nc2ccccc2c(=O)[nH]1,31.6 µM (active),–
CON(C)S(=O)(=O)c1ccc2c(c1)NC(=O)C1CCCN21 (stereo not drawn),28.2 µM (active),–
Cc1nn(C(C)C(=O)Nc2ccc(C(C)C)cc2)c(=O)c2c1sc1ccccc12 (stereo not drawn),–,-11.1% (inactive)
CCCCOc1ccc(C(=O)N2CC(=O)Nc3ccc(Br)cc3C2c2ccc(F)cc2)cc1 (stereo not drawn),–,41.7% (inactive)
COc1ccc(CNC(=O)CC2Oc3ccc(C)cc3NC2=O)cc1 (stereo not drawn),–,18.9% (inactive)
CCN1C(=O)[C@H]2[C@@H](c3ccc(SC4CCCCC4)c(OC)c3)N[C@@](Cc3ccccc3)(C(=O)OC)[C@H]2C1=O,–,26.7% (inactive)
Cc1ccc2[nH]c(=O)c(CN(CC3COCCO3)C(=O)Nc3ccccc3C)cc2c1 (stereo not drawn),–,-6.95% (inactive)
Cc1ccc(N2C(=O)C3N=NN(CC(=O)N4N=C(c5cccc6ccccc56)CC4c4ccccc4)C3C2=O)cc1 (stereo not drawn),14.1 µM (active),–
CC(C)c1ccc(S(=O)(=O)Nc2ccc(O)c(Sc3nc4ccccc4s3)c2)cc1,–,30.6% (inactive)

SMILES,Potency,growth rescue (activation)
COc1ccccc1CNC(=O)Cn1nc(C)c2nn(-c3ccc(Cl)cc3)c(C)c2c1=O,–,43.3% (inactive)
COc1ccc(-c2cn3c(n2)sc2cc(C(=O)Nc4ccccc4F)ccc23)cc1,–,19.4% (inactive)
COC(=O)[C@@]12CCCCC=C1N(CCc1ccc(Cl)cc1)C(=O)[C@H]2CC(=O)NCc1ccc(OC)c(OC)c1,–,39.4% (inactive)
CCN(CC)c1ccc(NC(=O)CN2C(=O)c3cccnc3Oc3ccc(Cl)cc32)c(C)c1,–,5.5% (inactive)
CCN(c1ccc2c(c1)OCO2)S(=O)(=O)c1cc(Br)cc2c1N(C(=O)C1CC1)CC2,17.8 µM (active),–
Cc1cccc(NC(=O)CSc2nnc(CNC(=O)c3cccc(C)c3)n2-c2ccccc2)c1,–,8.61% (inactive)
CCOC(=O)C1=C(c2ccccc2)Nc2ncnn2C1c1ccc(Cl)cc1 (stereo not drawn),–,-5.79% (inactive)
O=C(CN1CCOCC1)Nc1c(Cl)cc(Cl)cc1Cl,–,-45.1% (inactive)
Cc1onc(-c2ccc(F)cc2F)c1C(=O)Nc1cccc(C(F)(F)F)c1,–,8.05% (inactive)
CC(C)NC(=O)Nc1cccc2c1O[C@@H](CN(C)S(=O)(=O)c1ccc(F)cc1)[C@@H](C)CN([C@H](C)CO)C2=O,–,21% (inactive)
COc1ccc(OCCCn2c(C)nc3cc(C)c(C)cc32)cc1,–,25.3% (inactive)
COc1ccccc1-c1cc2nc(NCc3cccc(Cl)c3)ccn2n1,–,33.9% (inactive)
CCCCn1c(N)c(N(CCC(C)C)C(=O)COC(=O)c2ccc(CC)cc2)c(=O)[nH]c1=O,–,35.6% (inactive)
Cc1ccc(NC(=O)C2CCN(S(=O)(=O)c3cc(-c4noc(C)n4)ccc3C)CC2)c(C)c1,–,13.4% (inactive)
CCCCOc1ccc(CN2C(=O)C(=O)c3cc(Br)cc(C)c32)cc1OC,–,2.56% (inactive)
C#CCOCCOCCOCCNc1nc(N2CCN(C(=O)CCCCCCCCCCNC(=O)[C@H](CCCCN)n3cc(C)nn3)CC2)nc(N2CCN(C(=O)CCCCCCCCCCNC(=O)[C@H](CO)n3cc(CCCSC)nn3)CC2)n1,11.2 µM (active),–
COc1ccc(CCNC(=O)c2nn(C)c3c2CSc2ccccc2-3)cc1OC,–,12.3% (inactive)
CCCCCN(C(=O)CCC(=O)OCC(=O)NCc1ccc(OC)cc1)c1c(N)n(CCCC)c(=O)[nH]c1=O,–,40.8% (inactive)
Cc1cccc(CCNC(=O)c2ccc3c(c2)nc2n3CCC(C)C2)c1 (stereo not drawn),–,-6.88% (inactive)
Cc1ccc(Cl)cc1N(C)C(=O)C1CCCN(c2ncnc3onc(-c4ccc(F)cc4)c23)C1 (stereo not drawn),–,5.26% (inactive)

SMILES,Potency,growth rescue (activation)
Cc1ccc(CNC(=O)CCc2c(C)nc3c(c(C)nn3-c3ccccc3)c2C)cc1,–,-8.63% (inactive)
COc1ccc(C2=NN(C(=O)CSc3nc(=O)n4ccc(C)cc4n3)C(c3ccc(C)cc3)C2)cc1 (stereo not drawn),–,-24.8% (inactive)
O=C(CN1CCOCC1)Nc1c2c(nc3c1CCC3)CCC2,–,-15.7% (inactive)
Cc1oc2ccc(O)c(CN3CCCCC3)c2c1C(=O)Nc1cccc(C(F)(F)F)c1,–,24.9% (inactive)
Cc1ccc(NC(=O)CSc2nc3ccccc3c3nc(CCn4cncc4C)nn23)cc1F,–,20.8% (inactive)
Cc1c(C(=O)N2CCCC2)oc2c1-c1nn(CC(=O)NCc3ccc(OC(C)C)cc3)cc1CC2,–,31.1% (inactive)
O=C1N[C@@H](c2ccccc2)COC(=O)[C@H](Cc2ccc(F)cc2)C/C=C\C[C@@H]1CC(=O)N(CCO)Cc1ccccc1,22.4 µM (active),–
Cc1ccc(Cl)cc1N(C)C(=O)Cn1nc(Cc2cccnc2)c2ccccc2c1=O,–,14.5% (inactive)
Cc1cccc(NC(=O)N(Cc2cc3cc(C)cc(C)c3[nH]c2=O)CC2COCCO2)c1 (stereo not drawn),35.5 µM (active),–
CCOc1ccccc1NC(=O)C1CCCN(S(=O)(=O)c2cn(C)cn2)C1 (stereo not drawn),–,4.87% (inactive)
CCN(CCCNC(=O)c1cc(Nc2ccc(OC)cc2)nc2ccccc12)c1cccc(C)c1,–,2.94% (inactive)
CCc1ccccc1NC(=O)N1CCN(C(=O)c2nsc3ccccc23)CC1,–,19.2% (inactive)
Cc1nnc(N2CCC(C(=O)Nc3ccc(F)cc3)CC2)c2nn(-c3ccc(Cl)cc3)c(C)c12,–,9.53% (inactive)
COc1ccc(N2CCN(c3cc(C)nc4nncn34)CC2)cc1,–,-24.9% (inactive)
O=C(Nc1cc(C(F)(F)F)ccc1Cl)c1cc2nc(-c3ccc4c(c3)OCO4)cc(C(F)(F)F)n2n1,–,10.3% (inactive)
CCC1CCCCN1C(=O)Cn1c(=O)n(CCCCCC(=O)NCc2ccccc2)c(=O)c2sccc21 (stereo not drawn),–,6.98% (inactive)
COc1cccc(NC(=O)N2CCN(C(=O)c3nsc4ccccc34)CC2)c1,–,11.1% (inactive)
O=C(CNC(=O)OCc1ccccc1)Oc1cc2oc(=O)cc(-c3ccccc3)c2cc1Cl,12.6 µM (active),–
